Experimental data reported in PubChem BioAssay (Tox21).
Several values for one entry are separate records, joined by “and”; a condition that tells them apart may be missing. Identical values can stand only once. Records with an inconclusive call do not appear. Activity calls are given as the source filed them. Unless noted, calls come from the whole dose curve; as a rule, active = well fitted curve in the direction sought with a large enough effect in the repeat runs; inconclusive = weak or mixed curves; inactive = no such curve, though single readings can be large; an effect the other way counts as inactive or inconclusive.

Columns and labels:
[1] = qHTS assay to identify small molecule agonists of the vitamin D receptor (VDR) signaling pathway - cell viability counter screen (AID 743224); note: nearly all actives have a fitted effect of over 50% in size; note: potency is the fitted concentration of half-maximal effect
Procedure, shortened: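 Luminescence from CellTiter-Glo, read after 30 min at room temperature, reports viability of VDR-bla cells treated with compounds for 16 h at 37C in the wells used for the beta-lactamase FRET read.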

[2] = qHTS assay to identify small molecule agonists of the NFkB signaling pathway - cell viability counter screen (AID 1159515; calls by dose curve; note: nearly all actives have a fitted effect of over 55% in size; note: potency is the fitted concentration of half-maximal effect)
Procedure, shortened: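 Luminescence from CellTiter-Glo (30 min, room temperature) gives viability, measured in the same wells as the beta-lactamase reporter read. Cells were NFkB-bla ME-180, 2,000 per well, treated 5 hr with compounds.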

[3] = qHTS assay to identify small molecule agonists of the endoplasmic reticulum stress response signaling pathway - cell viability counter screen (AID 1159517; calls by dose curve; note: nearly all actives have a fitted effect of over 50% in size; note: potency is the fitted concentration of half-maximal effect)
Procedure, shortened: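 Luminescence readout: CellTiter-Glo, 30 min RT, same wells as the ESRE-bla reporter read. HeLa ESRE-bla, 1,500 cells/well, o/n 37 C; cpd 5 hr 37 C/5% CO2.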

[4] = target: Nuclear receptor ROR-gamma (Homo sapiens) (UniProt P51449); experiment: qHTS assay to identify small molecule antagonists of the retinoid-related orphan receptor gamma (ROR-gamma) signaling pathway (AID 1159521; note: nearly all actives have a fitted effect of over 50% in size; note: potency is the fitted concentration of half-maximal effect)
Procedure, shortened: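 Antagonist read-out: drop in luminescence (ONE-Glo) from an RORE-LUC reporter in CHO cells with doxycycline-inducible ROR-gamma; 2 hr compound pretreatment, 1 uM doxycycline, 16 hr incubation at 37 C.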

[5] = qHTS assay to identify small molecule agonists of the RXR signaling pathway - cell viability counter screen (AID 1159529); note: nearly all actives have a fitted effect of over 50% in size; note: potency is the fitted concentration of half-maximal effect
Procedure, shortened: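 CellTiter-Glo luminescence gave viability in the wells also read for beta-lactamase. Cells (RXR-alpha-UAS-bla HEK 293T, 2% charcoal-stripped FBS medium) had 5 hr plating, then 16 hr compound exposure at 37 C; tetraoctyl ammonium bromide served as positive control.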

[6] = qHTS assay to identify small molecule antagonists of the retinoid acid receptor (RAR) signaling pathway - cell viability counter screen (AID 1159551); note: nearly all actives have a fitted effect of over 35% in size; note: potency is the fitted concentration of half-maximal effect
Procedure, shortened: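 Luminescent ATP quantitation (CellTiter-Glo) gave cell viability in C3RL4 cells exposed to test chemicals for 6 h at 37 C alongside 1 uM final retinol.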

[7] = qHTS assay to identify small molecule antagonists of the retinoic acid receptor (RAR) signaling pathway (AID 1159552; note: nearly all actives have a fitted effect of over 50% in size; note: potency is the fitted concentration of half-maximal effect)
Procedure, shortened: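 Luminescent RARE reporter read-out in C3RL4 cells: 6 hr co-treatment at 37 C of test compounds with retinol at 1 uM final. Cells plated overnight beforehand; luciferase reagent incubated 30 min at room temperature before reading.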

[8] = qHTS assay to identify small molecule antagonists of the vitamin D receptor (VDR) signaling pathway - cell viability counter screen (AID 743225); note: nearly all actives have a fitted effect of over 50% in size; note: potency is the fitted concentration of half-maximal effect
Procedure, shortened: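 Cytotoxicity counter screen read by CellTiter-Glo luminescence (30 min, room temperature) in the same wells as the VDR-bla antagonist readout. HEK 293T VDR-UAS-bla cells had 16 h at 37C with compound and 3 nM (final) 1-alpha,25-dihydroxyvitamin D3, then 2 h with FRET substrate.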

[9] = qHTS assay to identify small molecule antagonists of the retinoid-related orphan receptor gamma (ROR-gamma) signaling pathway - cell viability counter screen (AID 1159520); note: nearly all actives have a fitted effect of over 50% in size; note: potency is the fitted concentration of half-maximal effect
Procedure, shortened: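 Tet-on ROR gamma CHO cells (1,000/well) were plated 4 hr, given compounds in DMSO for 2 hr at 37 C, then induced with 1 uM final doxycycline for 16 hr. Viability was read as ATP by CellTiter-Glo luminescence after 30 min.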

[10] = target: Retinoic acid receptor RXR-alpha (Homo sapiens) (UniProt P19793); experiment: qHTS assay to identify small molecule agonists of the RXR signaling pathway (AID 1159527; calls by dose curve; note: nearly all actives have a fitted effect of over 35% in size)
Retinoic acid receptor RXR-alpha (Homo sapiens), sequence (P19793 whole entry, looked up): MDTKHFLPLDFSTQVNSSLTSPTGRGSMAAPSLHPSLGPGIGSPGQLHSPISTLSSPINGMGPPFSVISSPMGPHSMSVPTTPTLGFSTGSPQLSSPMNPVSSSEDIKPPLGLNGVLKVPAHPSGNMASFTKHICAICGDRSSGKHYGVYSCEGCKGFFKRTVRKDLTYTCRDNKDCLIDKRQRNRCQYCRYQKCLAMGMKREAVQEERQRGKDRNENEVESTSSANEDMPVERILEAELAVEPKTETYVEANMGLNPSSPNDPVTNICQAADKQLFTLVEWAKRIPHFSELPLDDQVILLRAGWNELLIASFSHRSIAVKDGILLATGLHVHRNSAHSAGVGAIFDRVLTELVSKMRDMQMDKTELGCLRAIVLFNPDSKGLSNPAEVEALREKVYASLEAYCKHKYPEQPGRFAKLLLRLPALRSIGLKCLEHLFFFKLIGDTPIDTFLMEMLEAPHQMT
Procedure, shortened: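 Agonist-mode beta-lactamase reporter assay: HEK 293T RXR-alpha-UAS-bla cells treated 16 hr at 37 C with compounds, 9-cis retinoic acid as positive control. LiveBLAzer FRET substrate, 405 nm excitation, 460/530 nm emission.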

[11] = qHTS assay to identify small molecule agonists of the retinoic acid receptor (RAR) signaling pathway (AID 1159553); note: potency is the fitted concentration of half-maximal effect
Procedure, shortened: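 Luminescence from a RARE-driven luciferase reporter in C3RL4 cells served as the read-out, measured after 30 min with detection reagent at room temperature. Compounds in DMSO were applied for 6 hr at 37 C following overnight seeding.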

[12] = qHTS assay to identify small molecule agonists of the AP-1 signaling pathway - cell viability counter screen (AID 1159525; calls by dose curve; note: nearly all actives have a fitted effect of over 55% in size; note: potency is the fitted concentration of half-maximal effect)
Procedure, shortened: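 ME-180 AP-1-bla, 2500 cells/well, Opti-MEM + 0.5% dialyzed FBS; overnight 37 °C; cpd 15-pt titration, 5 h 37 °C; CellTiter-Glo 30 min RT; luminescence read; normalised to TOAB and DMSO controls.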

[13] = qHTS assay to identify small molecule antagonists of the estrogen related receptor (ERR) signaling pathway (AID 1224819)
Procedure, shortened: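 Seed ERR cells 2,000/well; rest 6 h at 37 C/5% CO2; pin compounds in DMSO; incubate 18 h at 37 C; add One-Glo; wait 30 min at room temperature; measure luminescence.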

[14] = qHTS assay to identify small molecule agonists of the estrogen related receptor (ERR) signaling pathway (AID 1224820)
Procedure, shortened: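 ERR reporter cells (NTP line) plated 2,000/well, incubated 6 h at 37 C/5% CO2, then pinned with compounds in DMSO and held 18 h at 37 C. One-Glo added; luminescence read after 30 min at room temperature.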

[15] = tested on: estrogen-related receptor alpha (ERRalpha) with PGC-1alpha coactivator, human; experiment: qHTS assay to identify small molecule antagonists of the estrogen related receptor signaling pathway with the pleiotropic PPARgamma coactivator (PGC) (AID 1224821; calls by dose curve)
Procedure, shortened: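 Cells engineered for PGC/ERR signalling (line from NTP) were plated 6 h at 37 C/5% CO2, then exposed to DMSO-dissolved compound for 18 h at 37 C. Luciferase activity was read by One-Glo luminescence after 30 min at room temperature.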

[16] = qHTS assay to identify small molecule antagonists of the estrogen related receptor signaling pathway with the pleiotropic PPARgamma coactivator (PGC) cell viability counter screen (AID 1224822;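 note: potency is the fitted concentration of half-maximal effect; viability read after 17.5 h compound exposure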)
Procedure, shortened: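 Cells: PGC/ERR, 2,000/well, 1536-well format. Pre-incubation 6 h, 37 C/5% CO2. Compound exposure 17.5 h, 37 C. Detection: CellTiter-Fluor, 30 min, fluorescence.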

[17] = qHTS assay to identify small molecule agonists of the estrogen related receptor signaling pathway with the pleiotropic PPARgamma coactivator (PGC) (AID 1224823)
Procedure, shortened: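 PGC/ERR reporter cells were seeded, rested 6 h at 37 C/5% CO2, then exposed to compounds in DMSO by pin transfer for 18 h at 37 C. Luciferase activity was read as luminescence after One-Glo reagent and 30 min at room temperature.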

[18] = qHTS assay to identify small molecule agonists of the AP-1 signaling pathway (AID 1159526; calls by dose curve; note: potency is the fitted concentration of half-maximal effect)

Measured: Potency

c1ccc2c(c1)cc1ccc3cccc4ccc2c1c34
inactive: [1] | [2] | [3] | [4] | [5] | [6] | [7]

Cc1cccc(Cc2cnc[nH]2)c1C
not listed: [12] | [13] | [14] | [15] | [16] | [17] | [18]
inactive: all other assays above

Fc1ccc(C(OCCN2CCN(CCCc3ccccc3)CC2)c2ccc(F)cc2)cc1
active: [1] 29.8 µM | [8] 21.3 µM | [2] 23.9 µM | [9] 29.8 µM | [4] 13.3 µM | [12] 21.3 µM | [5] 16.9 µM | [13] 9.08 µM | [15] 12.8 µM | [16] 22.8 µM
inactive: [14] | [17]

CC[C@H](C)[C@H]1O[C@]2(C=C[C@@H]1C)C[C@@H]1C[C@@H](C/C=C(\C)[C@@H](O[C@H]3C[C@H](OC)[C@@H](O[C@H]4C[C@H](OC)[C@@H](NC)[C@H](C)O4)[C@H](C)O3)[C@@H](C)/C=C/C=C3\CO[C@@H]4[C@H](O)C(C)=C[C@@H](C(=O)O1)[C@]34O)O2
active: [1] 3.09 µM | [8] 4.36 µM | [2] 34.7 µM | [3] 19.5 µM | [9] 13.7 µM | [4] 3.86 µM | [5] 4.36 µM | [6] 13.7 µM

C=C(C)C(=O)[O][Sn]([CH2]CCC)([CH2]CCC)[CH2]CCC
active: [1] 0.49 µM | [8] 1.95 µM | [2] 0.436 µM | [3] 0.692 µM | [9] 1.37 µM | [4] 0.306 µM | [12] 0.977 µM | [5] 1.1 µM | [6] 7.7 µM | [7] 2.73 µM

O=C1C2(Cl)C3(Cl)C4(Cl)C(Cl)(Cl)C5(Cl)C3(Cl)C1(Cl)C5(Cl)C24Cl (stereo not drawn)
active: [1] 48.2 µM and 41.8 µM | [8] 48.2 µM and 46.9 µM | [2] 52.6 µM | [3] 48.2 µM | [9] 21.3 µM and 46.5 µM | [4] 12 µM and 29.3 µM | [12] 30.4 µM | [5] 24.1 µM and 41.8 µM | [6] 47.8 µM | [7] 21.3 µM and 29.3 µM

c1ccc(N=NNc2ccccc2)cc1
active: [11] 3.17 µM and 7.7 µM
inactive: [2] | [3] | [4] | [12] | [10] | [5] | [7]

C=CC(=O)[O][Sn]([CH2]CCC)([CH2]CCC)[CH2]CCC
active: [1] 1.38 µM | [8] 3.09 µM | [2] 0.977 µM | [3] 0.977 µM | [9] 1.09 µM | [4] 0.611 µM | [12] 2.45 µM | [5] 1.38 µM | [6] 6.11 µM | [7] 0.864 µM

CC(=O)[O][Sn]([c]1ccccc1)([c]1ccccc1)[c]1ccccc1
active: [8] 0.219 µM | [2] 2.45 µM | [3] 13.8 µM | [9] 0.0969 µM | [4] 0.0243 µM | [12] 3.89 µM | [5] 0.138 µM | [6] 7.7 µM

N#Cc1sc2c(=O)c3ccccc3c(=O)c=2sc1C#N
active: [1] 4.9 µM | [8] 11 µM | [2] 1.95 µM | [3] 6.92 µM | [9] 2.17 µM | [4] 13.7 µM | [12] 0.389 µM | [5] 9.77 µM | [6] 27.3 µM | [7] 30.6 µM

Brc1ccc(Oc2ccc(Br)cc2Br)c(Br)c1
inactive: [8] | [2] | [4] | [12] | [18] | [10] | [6] | [7]

CC(O)C(=O)[O][Hg][c]1ccccc1 (stereo not drawn)
active: [1] 1.23 µM | [8] 1.74 µM | [2] 0.871 µM | [3] 1.1 µM | [9] 1.37 µM | [4] 0.486 µM | [12] 2.45 µM | [5] 1.95 µM | [6] 13.7 µM

CC1(C)[C@H](/C=C2\CCSC2=O)[C@@H]1C(=O)OCc1coc(Cc2ccccc2)c1
inactive: [1] | [2] | [9] | [12] | [10] | [5] | [6] | [7] | [11]
active: [4] 27.3 µM

O=C(O)CCCCCCNC1c2ccccc2CCc2ccccc21
active: [18] 10.7 µM
not listed: [9] | [13] | [14] | [15] | [16] | [17]
inactive: all other assays above
